Compounds with a hit are over-represented: about 8.7% of the library has one in this group of screens.
JMJD2A Tudor: JMJD2A Tudor domain (human) inhibition | AlphaScreen JMJD2A-Tudor / H3K4me3 peptide binding | Potency, µM (highest dose often 114 µM), for inactives: at the highest dose activity change, negative = inhibition, actives largely listed as inhibitors | 4.4% of 390,000 active; further: on the % scale 0 is the no-effect control and ±100 the full control effect; nearly all actives have a fitted effect of over 50% in size
G9a block: blocks human histone lysine methyltransferase G9a | Q96KQ7 | G9a H3K9 monomethylation, AlphaScreen, 2 h | Potency, µM (series often up to 102 µM), without a hit: at the top dose activity, negative = inhibition, hits mostly inhibitors | 8.8% of 350,000 active; further: on the % scale 0 is the no-effect control and ±100 the full control effect; nearly all actives have a fitted effect of over 75% in size
Target sequence (Q96KQ7 913-1193 limits assumed): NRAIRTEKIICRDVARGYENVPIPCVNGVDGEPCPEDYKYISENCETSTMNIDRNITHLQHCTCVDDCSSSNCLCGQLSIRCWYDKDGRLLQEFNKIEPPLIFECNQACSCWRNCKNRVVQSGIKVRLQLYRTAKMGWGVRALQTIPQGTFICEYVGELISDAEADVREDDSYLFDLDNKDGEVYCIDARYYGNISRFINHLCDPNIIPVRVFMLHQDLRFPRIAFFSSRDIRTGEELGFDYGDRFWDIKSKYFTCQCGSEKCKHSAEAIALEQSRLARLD
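Methyltransferase reactions run at room temperature for 2 h (20 nM enzyme, 500 nM biotin-H3K9 peptide, 20 uM SAM) after a 15 min compound preincubation; product detected by AlphaScreen beads and anti-H3K9me1 antibody.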
Sfp inh: blocks B. subtilis Sfp PPTase activity; Q9F4F7; Biochemical Sfp PPTase activity, qHTS; Potency, µM, inactives show largest response in the series, negative = inhibition, actives largely listed as inhibitors; 3.5% of 310,000 active;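 further: the enzyme is Sfp with the accession as filed and its product quenches rhodamine fluorescence; 0% = enzyme reaction without inhibitor and -100% = no enzyme wells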
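Buffer: 50 mM Hepes-Na pH 7.6, 10 mM MgCl2, 0.01% Nonidet P-40, 0.01% BSA. Enzyme 15 nM, pre-exposed to compound 15 min; substrates then added and fluorescence change tracked over 30 min.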
HP1b binding inh: inhibitors of HP1-beta chromodomain binding to methylated histone tails. AlphaScreen HP1-beta / biotin-H3K9me3 peptide binding. Potency, µM (top dose mostly 114 µM), for inactives: top-dose activity change, negative = inhibition, actives largely listed as inhibitors. 0.56% of 390,000 active; further: nearly all actives have a fitted effect of over 70% in size
Target sequence (P83916 whole entry, looked up): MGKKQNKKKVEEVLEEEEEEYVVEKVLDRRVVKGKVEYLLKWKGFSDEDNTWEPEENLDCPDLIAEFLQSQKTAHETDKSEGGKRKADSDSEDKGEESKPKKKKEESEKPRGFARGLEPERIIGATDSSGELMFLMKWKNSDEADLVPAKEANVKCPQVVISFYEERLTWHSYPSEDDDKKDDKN
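Compound inhibition of the preformed complex between 50 nM HP1-beta and 50 nM biotinylated H3K9me3 peptide was read by AlphaScreen. Buffer was PBS pH 7.4 with 0.01% Tween-20. Incubations ran 30 min at room temperature, with 10 ug/mL donor/acceptor beads.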
ALOX12 inh: ALOX12 (human) lipoxygenase inhibition; purified 12hLO, xylenol orange hydroperoxide absorbance; P18054; 1.1% of 580,000 active; AID 1671190; Potency, µM (doses to about 108 µM), inactives show at the highest dose activity change, negative = inhibition, actives largely listed as inhibitors; further: on the % scale 0 is the no-effect control and ±100 the full control effect
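Purified human 12hLO (150 nM final) in 25 mM Hepes, 0.01% Triton X-100, pH 7.0 was preincubated 15 min at room temperature with compound. Then 40 uM arachidonic acid was added, 30 min. Hydroperoxide was read by Fe-XO absorbance ratio 573/405 nm.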
BAZ2B block: blocks human BAZ2B. Q9UIF8. AlphaScreen BAZ2B-H3K14Ac peptide displacement. Potency, µM (doses to about 114 µM), inactives show at the top dose activity change, negative = inhibition, hits mostly inhibitors. 4.4% of 360,000 active. AID 504333; further: on the % scale 0 is the no-effect control and ±100 the full control effect; nearly all actives have a fitted effect of over 60% in size
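BAZ2B (50 nM) with biotin-H3(5-23)K14Ac peptide (50 nM) in PBS pH 7.4, 0.01% Tween-20, preformed 30 min, then compound 30 min at room temperature; top concentration 110uM. AlphaScreen streptavidin donor/nickel chelate acceptor beads (10 ug/mL final), 20 min dark, signal read.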
Starred values were filed as active, the others as inactive; ! = a repeat was not active; [ ] = dose if it differs, or a comment. The call rests on the fitted dose curve; in most records, active means well fitted curve in the direction sought with a large enough effect; inconclusive means small, poorly fitted or top-dose-only effect, or another doubt; inactive means no such curve, though single readings can be large; an effect the other way counts as inactive or inconclusive. Potency means the concentration at half of the fitted maximal effect.

`O=C(Nc1cc(C(F)(F)F)ccc1N1CCCC1)c1ccc2c(c1)OCO2` gave JMJD2A Tudor -20%, G9a block 45µM*, Sfp inh 19%, HP1b binding inh 51%, ALOX12 inh 58% and BAZ2B block -20%.
`O=C(c1cscn1)N1CCCC2(COc3ccccc3[S+](=O)([O-])N2)C1` (stereo not drawn) gave ALOX12 inh 2%[6.33 µM].
OCCNc1ncnc2c1c(-c1ccccc1)c(-c1ccccc1)n2Cc1ccco1 was read as JMJD2A Tudor 56µM*, G9a block 18µM*, Sfp inh -27%, HP1b binding inh -12%, ALOX12 inh inconclusive and BAZ2B block 50µM*.
CC(O)CCC(=O)NCCNC(=O)CCC(C)O (stereo not drawn) was read as JMJD2A Tudor 28µM*, G9a block 12%[59 µM], Sfp inh 1%, HP1b binding inh -12%, ALOX12 inh -19% and BAZ2B block 8%.
For COCCN1Cc2ccc(NCc3ccccc3)nc2C(C)(C(=O)N(C)CCOC)C1 (stereo not drawn) the results were ALOX12 inh 11%[176 µM].
Screening CN(C)C(=O)CN1CCCC1c1ccc2c(c1)OCCO2 (stereo not drawn) returned ALOX12 inh -43%.
For Cc1cccc(NC(=S)Nc2cccc3ccccc23)c1 the results were JMJD2A Tudor -27%, Sfp inh -23%, HP1b binding inh 5%, ALOX12 inh inconclusive and BAZ2B block inconclusive.
For CC1=NN(c2ccc(C)cc2)C(=O)/C1=C\c1ccc(Br)s1 the results were JMJD2A Tudor -35%, G9a block inconclusive, Sfp inh -7%, HP1b binding inh inconclusive, ALOX12 inh -17% and BAZ2B block 0%.
For O=C(CC1=CCCCC1)N1CC(c2noc(C3CCCN3CC3CC3)n2)C1 (stereo not drawn) the results were ALOX12 inh 49%.
`CC(=O)Nc1ccc2c(c1)C(=Nc1ccccc1)c1ccccc1-2` gave JMJD2A Tudor 35µM*, HP1b binding inh -26%[57 µM] and ALOX12 inh 7%.
O=C(Nc1ccc(CN2CCOCC2)cc1)c1ccc(-c2ccc(Cl)cc2Cl)o1 was read as JMJD2A Tudor -27%, G9a block 40µM*, Sfp inh -4%, HP1b binding inh 3%, ALOX12 inh inconclusive and BAZ2B block inconclusive.
O=C(O)CCc1nn2c3ccccc3n(CCO)c2nc1=O was read as JMJD2A Tudor -14%, G9a block inconclusive, Sfp inh 15%, HP1b binding inh 22%, ALOX12 inh -20% and BAZ2B block -8%.
For O=C(COc1ccc(Cl)cc1)NC1=NN(c2ccccc2)C(=O)C1 the results were JMJD2A Tudor inconclusive, G9a block -17%[59 µM], Sfp inh 15%, HP1b binding inh -9%, ALOX12 inh 45µM* and BAZ2B block inconclusive.
`COCCn1c(N2CCN(C)CC2)nc2c1c(=O)n(C)c(=O)n2C` gave ALOX12 inh 0%.
CCCc1cc(=O)[nH]c(Nc2nc(C)c3cc(C)c(C)cc3n2)n1 was read as ALOX12 inh 4%.
For O=C(CCCC(=O)OCC(=O)c1ccc(Br)cc1)OCC(=O)c1ccc(Br)cc1 the results were ALOX12 inh -21%.
Cc1ccc(-c2ccc(CCC(=O)O)n2-c2ccc(C(C)C)cc2)cc1 was read as JMJD2A Tudor inconclusive, G9a block 16µM*, HP1b binding inh inconclusive, ALOX12 inh inconclusive and BAZ2B block 40µM*.
For c1ccc(Oc2cccc(OCCCCN3CCCC3)c2)cc1 the results were JMJD2A Tudor 35µM*, G9a block inconclusive, Sfp inh -17%, HP1b binding inh -28%, ALOX12 inh inconclusive and BAZ2B block 56µM*.
For COC(=O)NCC(c1ccco1)N1CCN(c2ccc(OC)cc2)CC1 (stereo not drawn) the results were JMJD2A Tudor -7%[11.4 µM], G9a block inconclusive, Sfp inh 16%, HP1b binding inh 59% and ALOX12 inh -2%.
Screening N#Cc1ccc(C(=O)Nc2nnc(-c3cccs3)o2)cc1 returned JMJD2A Tudor 56µM*, Sfp inh 8%, HP1b binding inh 15%, ALOX12 inh -2% and BAZ2B block 50µM*.
For COc1ccc(NC(=O)c2ccc3c(SCC(=O)O)c4c(nc3c2)CCCC4)c(OC)c1 the results were JMJD2A Tudor inconclusive, G9a block 50µM*, Sfp inh inconclusive, HP1b binding inh 9%, ALOX12 inh -29% and BAZ2B block inconclusive.
`COc1ccc(N(CC(=O)NC2CCS(=O)(=O)C2)S(=O)(=O)c2ccc(Cl)c(Cl)c2)cc1` (stereo not drawn) gave JMJD2A Tudor -13%, G9a block 50µM*, HP1b binding inh 7%, ALOX12 inh -1% and BAZ2B block 14%.
For COc1ccc(Br)cc1C(=O)NC(=S)Nc1ccc(Cl)c(C(=O)O)c1 the results were JMJD2A Tudor -22%, G9a block 20µM*, Sfp inh 45µM*, HP1b binding inh inconclusive, ALOX12 inh inconclusive and BAZ2B block -10%.
Screening O=C1NC(=NC2CCCCC2)C2(CCN(Cc3cccnc3)C2)N1c1cc(F)cc(F)c1 (stereo not drawn) returned ALOX12 inh -1%[6.33 µM].
`Cc1cccc(NC(=O)CCSc2nc(C)cc(C)n2)c1` gave JMJD2A Tudor -7%, G9a block 9%[0.501 µM], Sfp inh -10%, HP1b binding inh 42%, ALOX12 inh 141% and BAZ2B block -1%.
For Cc1[nH]c2ccccc2c1C(c1ccccc1)c1ccc(Cl)s1 (stereo not drawn) the results were JMJD2A Tudor inconclusive, G9a block -9%[59 µM], HP1b binding inh 23%, ALOX12 inh -14% and BAZ2B block inconclusive.
`O=C(CCNC(=O)c1ccccc1)Nc1cccnc1` gave JMJD2A Tudor 45µM*, G9a block -26%, Sfp inh 0%, HP1b binding inh -1%, ALOX12 inh 228% and BAZ2B block 19%.
Screening O=C(OCC(=O)N1CCCCCC1)c1ccc(Cl)c(S(=O)(=O)N2CCCC2)c1 returned JMJD2A Tudor 20µM*, G9a block 7%, Sfp inh -10%, HP1b binding inh inconclusive and ALOX12 inh -7%.
